Most compounds without a hit are left out; they make up all but 6.9% or so of the library.
VDR inh: vitamin D3 receptor (human) inhibition. VDR-SRC2-3 peptide fluorescence polarization, 2 h. Potency, µM, hits mostly inhibitors. actives 0.93% (n = 400,000). AID 504847
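VDR–SRC2-3 interaction, FP format. Cmpds 23 nl via pintool, brief spin, 2 h ambient incubation.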
JMJD2A Tudor: JMJD2A Tudor domain (human) inhibition; AlphaScreen JMJD2A-Tudor / H3K4me3 peptide binding; Potency, µM (doses to about 114 µM), usual class: inhibitors; AID 504339; O75164; actives 4.4% (n = 390,000); further: nearly all actives have a fitted effect of over 50% in size
L3MBTL1 block: blocks human L3MBTL1; AlphaScreen L3MBTL1–H3K9me1 peptide binding; Potency, µM (top dose mostly 57.1 µM), most hits filed as inhibitors; actives 0.66% (n = 230,000); AID 485360; further: nearly all actives have a fitted effect of over 60% in size
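L3MBTL1 (50 nM) pre-complexed 30 min with biotinylated H3(1-15)K9me1 peptide (75 nM), then compounds added for 30 min at room temperature; AlphaScreen streptavidin donor/nickel chelate acceptor beads (10 ug/mL final) read after 30 min dark incubation.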
PLK1 PBD inh: PLK1 (human) polo-box domain binding inhibition; Potency, µM, most hits filed as inhibitors; Plk1 PBD binding of FITC phosphopeptide, fluorescence polarization; actives 2.8% (n = 360,000); AID 720504; further: series mostly up to about 57 µM; nearly all actives have a fitted effect of over 65% in size
HP1b binding inh: blocks HP1-beta chromodomain binding to methylated histone tails | P83916 | AlphaScreen HP1-beta / biotin-H3K9me3 peptide binding | Potency, µM (doses to about 114 µM), most hits filed as inhibitors | actives 0.56% (n = 390,000) | AID 540317; further: nearly all actives have a fitted effect of over 70% in size
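HP1-beta protein (50 nM final) preincubated 30 min at room temperature with biotinylated H3(1-18)K9me3 peptide (50 nM) in PBS pH 7.4, 0.01% Tween-20, then compound added for 30 min. AlphaScreen streptavidin donor/nickel chelate acceptor beads (10 ug/mL final), 30 min dark, luminescence read.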
BAZ2B inh: BAZ2B (human) inhibition | Q9UIF8 | AlphaScreen BAZ2B-H3K14Ac peptide displacement | Potency, µM (doses to about 114 µM), actives largely listed as inhibitors | actives 4.4% (n = 360,000); further: nearly all actives have a fitted effect of over 60% in size
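Inhibition is scored as reduced AlphaScreen emission. The BAZ2B/b-H3(5-23)K14Ac complex (50 nM each) in PBS pH 7.4, 0.01% Tween-20 meets compound (up to 110 uM) for 30 min at RT before bead addition.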
Numbers stand for hits; – = inactive; ? = inconclusive; · = not tested or not shown; [ ] = dose if it differs, or a comment. The call rests on the fitted dose curve; in most records, active means well fitted curve in the direction sought with a large enough effect; inconclusive means small, poorly fitted or top-dose-only effect, or another doubt; inactive means no such curve, though single readings can be large; an effect the other way counts as inactive or inconclusive.

SMILES	VDR inh	JMJD2A Tudor	L3MBTL1 block	PLK1 PBD inh	HP1b binding inh	BAZ2B inh
Cc1ccc(NC(=O)NCc2c(-n3cccc3)sc3c2CCCC3)c(Cl)c1	–	–	·	·	–	?
COC(=O)CNC(=O)N1CCN(S(=O)(=O)c2ccc3c(ccn3C)c2)CC1	–	–	·	·	–	–
CC1(C)C(=O)Nc2ccccc2N1C(=O)COc1ccc(C#N)cc1	–	–	?	–	–	·
CCOC(=O)c1c(NC(=O)CSc2nnc(CNc3ccc(OC)cc3)n2C)sc(C)c1C	–	50µM	·	?	20µM	45µM
COc1cccc(-c2cncnc2Nc2ccccc2)c1	39.8µM	·	·	·	·	·
O=C(COC(=O)c1cccnc1Cl)Nc1ccc(N2CCCCC2)cc1	–	?	–	–	–	–
O=C(NN=C(c1ccccc1)c1ccccn1)c1ccccc1	–	?	–	–	–	·
Cc1ccc2c(c1)N(C(=O)c1ccc(F)cc1)C(C)(C)CC2(C)c1ccccc1 (stereo not drawn)	–	–	·	·	–	–
O=C(CN1C(=O)CCc2cc(S(=O)(=O)N3CCOCC3)ccc21)NCc1ccc(F)cc1	–	–	·	·	–	–
S=c1[nH]nc(-c2ccccc2)n1/N=C/c1ccc(-c2ccccc2Cl)o1	–	?	–	–	–	–
COc1cc(NS(=O)(=O)c2ccc(NC(=O)C(C)Oc3ccc(Cl)cc3Cl)cc2)nc(OC)n1 (stereo not drawn)	–	–	·	·	–	–
O=C1CN(C(=O)c2ccccc2C(F)(F)F)C(c2ccccc2)c2cc(F)ccc2N1 (stereo not drawn)	–	–	·	·	–	–
COc1ccc(C2CC(=O)C(CS(=O)(=O)c3ccccc3)C(=O)C2)cc1 (stereo not drawn)	?	–[11.4 µM]	·	?	–	–
CCN(c1ccccc1)c1cc2ccccc2c(=O)[nH]1	?	17.8µM	·	29.9µM	–	–
Cc1ccc(CSc2nc3ccccc3c(=O)n2Cc2ccco2)cc1	–	–[11.4 µM]	–	27µM	–	–
CCN(CC)c1ccc(C(=O)O)cc1	–	–	–	–	–	–
C#CCOCCOCCOCCNc1nc(N2CCN(C(=O)[C@H](CC(N)=O)n3cc(C(N)[C@@H](C)CC)nn3)CC2)nc(N2CCN(C(=O)[C@H](CCC(=O)O)n3cc([C@@H](N)CCCCN)nn3)CC2)n1 (stereo partly drawn)	–	79µM	–	–	–	·
CN(C)Cc1ccccc1-c1cncnc1Nc1ccccc1	–	·	·	·	·	·
CCCCOc1ccccc1NC(=O)c1ccc(=O)[nH]c1	–	–	–	30µM	–	–
CCCc1nc2sc3c(c2c(=O)[nH]1)CCCC3	79.4µM	?	–	26.7µM	–	–
Cc1ccc(/C(O)=C2/C(=O)C(=O)N(CCN3CCOCC3)C2c2cccnc2)cc1 (stereo not drawn)	–	89µM	–	–	–	–
Cc1cc(-c2csc(N)n2)c(C)n1-c1ccc(Cl)c(Cl)c1	–	56µM	–	–	?	?
O=C(NC1CCCCC1)c1sc(=S)n2c1[nH]c(=O)c1ccccc12	?	56.2µM	–	23.8µM	?	?
CC(C)CNCC(=O)N1c2ccccc2Sc2ccccc21	–	11.2µM	–	–	?	?
COc1ccc(C(=O)C(/C=N/O)=N/Nc2ccc(F)cc2)cc1	–	–	?	–	–	?
SMILES	VDR inh	JMJD2A Tudor	L3MBTL1 block	PLK1 PBD inh	HP1b binding inh	BAZ2B inh
COc1ccnc(N2CCN(c3cccc(C(F)(F)F)c3)CC2)c1C#N	–	–	–	–	–	–
O=C(O)c1c2c(nc3ccccc13)/C(=C/c1ccc(OC(F)F)cc1)CCC2	–	–	·	–	–	–
CC(C)(C)C(=O)Nc1ccccc1C(=O)NCCCn1ccnc1	–	50µM	–	–	–	18µM
O=C(NC(=S)NNC(=O)c1ccc(Cl)cc1Cl)c1cccnc1	–	45µM	–	–	–	–
COc1ccc(N2C(=O)CN=C2Nc2nc(C)cc(C)n2)cc1	–	45µM	–	–	–	–
Clc1ccc(OCc2nc(-c3ccc(-n4cccc4)cc3)no2)cc1	?	–	·	·	–	–
CC1=C(C(=O)O)N2C(=O)C(NC(=O)c3ccccc3Cl)C2SC1 (stereo not drawn)	–	–	·	?	–	–
COc1ccc(C2C=C(c3ccc(Cl)cc3)Nc3nc(NC(C)=O)nn32)cc1 (stereo not drawn)	·	·	–	·	·	31.6µM
